Screening data (PubChem)
Giardia FBPA inh = qHTS Assay for Inhibitors of Fructose-1,6-bisphosphate Aldolase from Giardia Lamblia. purified Giardia FBPA. A8B2U2. hit rate 0.71% among 290,000. Potency, µM (highest dose often 59.6 µM), without a hit: top-dose activity, negative = inhibition, hits mostly inhibitors. AID 2451, 2010; note: potency is the fitted concentration of half-maximal effect; % is set by controls: 0 for no effect and ±100 for the full control effect; nearly all actives have a fitted effect of over 55% in size
Target sequence (A8B2U2 whole entry, looked up): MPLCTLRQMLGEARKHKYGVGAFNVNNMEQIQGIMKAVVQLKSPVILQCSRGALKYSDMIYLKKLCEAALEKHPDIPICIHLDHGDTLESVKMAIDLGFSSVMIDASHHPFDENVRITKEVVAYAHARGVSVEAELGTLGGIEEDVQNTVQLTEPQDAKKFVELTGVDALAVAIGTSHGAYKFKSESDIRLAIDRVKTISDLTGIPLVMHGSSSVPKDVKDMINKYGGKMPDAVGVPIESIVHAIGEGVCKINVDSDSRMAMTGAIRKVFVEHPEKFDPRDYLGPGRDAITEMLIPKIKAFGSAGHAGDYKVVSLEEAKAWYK
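40 nM FBPA preincubated 10 min at RT with compound (up to 57.5 uM final), then substrate plus GAPDH/TPI/NAD/arsenate coupling and diaphorase/resazurin added. Fluorescence read after 20 min at RT, 525/598 nm.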
LmPK inh = qHTS Assay for Inhibitors of Leishmania Mexicana Pyruvate Kinase (LmPK); Q27686; purified LmPK, Kinase-Glo ATP luminescence, 1 h; Potency, µM (highest dose often 57.5 µM), without a hit: at the highest dose activity change, negative = inhibition, hits mostly inhibitors; hit rate 0.37% among 290,000; AID 1721, 2009; note: potency is the fitted concentration of half-maximal effect; % is set by controls: 0 for no effect and ±100 for the full control effect
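Pyruvate kinase activity monitored as ATP production (luciferase luminescence). Conditions: 0.1 nM enzyme, 0.5 mM PEP, 0.1 mM ADP, 1 h, RT; normalized against uninhibited and no-enzyme wells.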
RE007 growth inh = qHTS Assay for Inhibitors of the HIV-1 protein Vpr; hit rate 0.21% among 360,000; Potency, µM (doses to about 92.2 µM), for inactives: top-dose activity change, negative = less growth, most hits filed as inhibitors; AID 651644, 2012; S. pombe RE007 Vpr strain, BacTiter-Glo ATP luminescence, 24 h; active = well fitted falling curve with a large enough effect; inconclusive = small, poorly fitted or top-dose-only effect; inactive = no such curve, though single readings can be large or run the other way; note: potency is the fitted concentration of half-maximal effect; % is set by controls: 0 for no effect and ±100 for the full control effect; nearly all actives have a fitted effect of over 50% in size
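Fission yeast RE007 carrying one integrated HIV-1 vpr copy, seeded at OD 0.01 in PMG+AL medium with 23 nL pinned compound. Grown 24 h at 30 degrees; viability read by BacTiter-Glo luminescence after 5 min.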
Cycloheximide cs = Cycloheximide Counterscreen for Small Molecule Inhibitors of Shiga Toxin. cell reporter, cycloheximide protein synthesis inhibition counterscreen. AID 2314, 2010. hit rate 12% among 300,000. max response, %; in the data active = max response mostly above about 13%, no sharp cut-off; inactive = mostly below about 14%; note: read at 38.3 µM for the half of the compounds with a filed dose; 0% is about no effect
TbPYK inhibitor = qHTS of Trypanosoma Brucei Inhibitors | AID 624173, 2012 | TbPYK enzyme, Kinase-Glo Plus ATP luminescence, 45 min | Potency, µM (top dose mostly 76.8 µM), inactives show at the top dose activity, negative = inhibition, actives largely listed as inhibitors | hit rate 0.12% among 410,000; note: potency is the fitted concentration of half-maximal effect; % is set by controls: 0 for no effect and ±100 for the full control effect; nearly all actives have a fitted effect of over 50% in size
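ADP (130 uM final) triggers the TbPYK reaction after compound addition; incubation is 45 min at room temperature. Kinase-Glo Plus is then added and luminescence imaged. Normalized data are fitted to concentration-effect curves.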
Shiga toxin inh = A qHTS for Small Molecule Inhibitors of Shiga Toxin; Vero cells, Shiga toxin protein synthesis inhibition reporter; inhibition, % at 38.7 µM; hit rate 9.2% among 290,000; AID 2315, 2010; in the data active = inhibition mostly above about 28%, no sharp cut-off; inactive = mostly below about 43%; note: 0% is about no effect
Starred values were filed as active, the others as inactive; ? = inconclusive; . = no result shown; + = active, no number; ! = not confirmed by another sample; [ ] = remark or other dose. Only a selection was taken, and hits are over-represented in it overall. Unless noted, calls come from the whole dose curve; as a rule, active = well fitted curve in the direction sought with a large enough effect; inconclusive = small, poorly fitted or top-dose-only effect, or another doubt; inactive = no such curve, though single readings can be large; an effect the other way counts as inactive or inconclusive.

SMILES | Giardia FBPA inh | LmPK inh | RE007 growth inh | Cycloheximide cs | TbPYK inhibitor | Shiga toxin inh
COC(=O)C1CCN(C(=O)c2ccc(OC)c(S(=O)(=O)N3CCCc4ccccc43)c2)CC1 | . | . | 0.1% | . | 4.3% | .
Cc1coc2c1C(=O)C(=O)c1c-2ccc2c1CCCC2(C)C | 17.7µM*! | 0.9% | -8.6% | 23.7* | 1.6% | 38.9*
CSc1nnc(-c2ccccc2Cl)n1N | -9.2% | -0.6% | 16.5% | 8.8 | -3.5% | -16.1
COc1ccc(C(=O)N/N=C/c2c(CO)cnc(C)c2O)cc1 | 5.3% | -2.1% | 3.1% | -2.0 | -1.3% | 13.5
Cc1noc(/C=C/c2ccco2)c1S(=O)(=O)N1CCC(C(=O)N2CCc3ccccc3C2)CC1 | -3.9% | 4.2% | -4.6% | 19.2* | -3.4% | 47.4*
COc1cc2[nH]c(-c3ccc(C)cc3)cc(=O)c2cc1OC | -6.1%[89.2 µM] | -1.9% | -7.7% | 29.3* | 1.4% | +!
COc1cccc(OCc2ccc(Cl)cc2)c1C#N | -3.4% | -27.3% | -5.5% | 44.3* | 8.4% | 80.5*
COc1cccc(C(O)c2nc(-c3ccc(F)c(Cl)c3)cs2)c1 (configuration not stated) | . | . | ? | . | 4.0% | .
COc1cc2c(cc1OC)CN(C(=O)/C=C/c1cccs1)CC2 | 1.6% | -1.8% | -0.4% | 2.5 | 0.5% | 33.5
C=CCN(c1ccc(C(=O)Nc2ccc3c(c2)OCO3)cc1)S(C)(=O)=O | -7.7% | 2.5% | -2.0% | 13.3* | -9.1% | 32.1
CSc1nsc(SCC(=O)Nc2ccc3c(c2)OCCO3)n1 | -12.9% | 5.6% | -4.6% | 41.4* | 3.7% | 93.9
C(=C\c1nnc(-c2cccs2)o1)/c1ccccc1 | . | -12.6% | 8.2% | 62.6* | 0.6% | 71.2*
CCN(CC)CCN1C(=O)C(O)=C(C(=O)c2cccs2)C1c1ccc(C)o1 (configuration not stated) | -25.5% | 2.8% | 0.0% | 21.9* | -11.5% | 27.0*
O=C(N/N=C/c1ccc(Br)s1)c1ccccn1 | 0.1% | -15.0% | -19.9% | 47.5* | -2.4% | 84.1*
Cc1sc2c(c1C)CN(CCN1CCOCC1)CN2C(=O)c1ccccc1 | 1.0% | 0.4% | -14.3% | 19.9* | -6.8% | 55.4
N=C1SCC(=O)N1c1ccccc1Cl | -10.5% | -6.0% | 6.4% | -1.0 | 3.8% | -8.6
Cc1ccc(S(=O)(=O)N2CCN(S(=O)(=O)c3cccs3)CC2)cc1 | . | -6.2% | -4.9% | 32.9* | -1.9% | 55.7*
COc1ccc(C(=O)c2ccccc2)c(OCC(=O)NC2CC2)c1 | 1.6% | 1.3% | -11.1% | -2.4 | 0.3% | -22.5
CC(=O)c1ccc(NC(=O)c2noc3c2CCc2ccccc2-3)cc1 | . | . | . | . | 4.5% | .
COCCN(C(=O)CSc1cc(C)c2ccccc2n1)c1c(N)n(CC(C)C)c(=O)[nH]c1=O | . | . | -5.0% | . | -12.1% | .
CC(=O)Nc1ccc(-c2ccc(NC(C)=O)cc2)cc1 | 5.0% | 0.0% | 9.4% | 32.6* | 3.0% | 60.0*
CCc1ccc(/C=C2\SC(=S)N(CCCC(=O)NC3=NCCS3)C2=O)cc1 | . | . | -3.2% | . | -4.6% | .
Sc1oc(-c2ccccc2)cc1C=Nc1ccccc1 | 10.3% | -11.0% | -13.6% | 30.4* | -9.7% | 85.7
COc1ccc(-c2cc(=O)c3cc(OC)ccc3[nH]2)cc1 | -0.5% | ? | 6.2% | 61.5* | -24.7% | 93.9*
CCc1ccc(-n2nc(C)c3c(C)cc(=O)n(CC(=O)Nc4ccc(C(C)=O)cc4)c32)cc1 | . | . | . | . | 3.4% | .
SMILES | Giardia FBPA inh | LmPK inh | RE007 growth inh | Cycloheximide cs | TbPYK inhibitor | Shiga toxin inh
C/C(=N\Nc1nc2ccccc2[nH]1)c1ccc2c(c1)OCO2 | -10.1% | 6.9% | -9.1% | 35.5* | -8.1% | 65.0*
O=C(NC1CCCCC1)c1noc2c1CCCCC2 | -4.3% | -14.0% | -25.1% | 39.1* | 0.6% | 72.5*
O=C1C=CC(=O)C(Cl)=C1 | ? | . | . | 16.3 | . | 52.8
Cn1c(SCc2ccccc2)nnc1-c1cccs1 | -3.8% | -2.4% | 23.8% | 31.5* | -9.9% | 80.6*
C/C(=N\Nc1ccccn1)c1ccc2c(c1)OCO2 | -21.7% | 3.3% | -16.1% | 44.1* | -12.3% | 71.7*
O=C(Nc1ccc2oc(-c3ccccc3)nc2c1)c1ccco1 | 0.9% | 0.6% | -10.2% | 93.8* | -10.2% | 78.2*
O=C1NN(C(=O)Nc2ccc(Br)cc2)C(c2ccccc2)C1c1ccccc1 (configuration not stated) | -4.5% | . | . | 9.2 | . | 53.8*
CCOC(=O)[C@H](CCc1ccccc1)NC(C)C(=O)N1CC2(CC1C(=O)O)SCCS2 (some centres not stated) | . | . | . | . | 0.0% | .
COCc1cc(C)nc(SCC(=O)Nc2ccc3c(c2)OCO3)c1C#N | 3.8% | 1.3% | 1.4% | 7.5 | -2.0% | 9.5
CCCc1nnc(NC(=O)c2nc(S(=O)(=O)Cc3cccc(C)c3)ncc2Cl)s1 | . | -0.4% | 1.8% | 52.1* | 2.9% | 67.9*
O=C(Nc1ccc2oc(-c3ccncc3)nc2c1)c1ccco1 | -5.3% | -0.3% | -4.2% | 27.0* | -11.3% | 47.8
N#Cc1c(-c2ccc3c(c2)OCO3)csc1N | -26.8% | -1.6% | ? | 27.8* | 5.1% | 82.6*
O=C(N/N=C/c1sc2ccccc2c1O)c1ccccc1 | ? | -4.1% | 44.7µM* | 50.1* | -2.3% | 60.6*
CCN(C(=O)Cn1cnc2c1c(=O)n(C)c(=O)n2C)C1CCCCC1 | . | . | -3.4% | . | -2.1% | .
Cc1ccc(/C=C/c2nnc(-c3ccccc3)o2)cc1 | -0.4% | -15.7% | -3.3% | 22.9* | -12.6% | 64.8
CCCCn1c(N)c(N(CC(C)C)C(=O)CSc2nnc(C)n2-c2ccccc2)c(=O)[nH]c1=O | . | . | -11.5% | . | 3.4% | .
Cc1csc2nc(CCNS(=O)(=O)c3cccs3)cn12 | -6.2% | 6.9% | -1.6% | 18.1* | 2.7% | 32.4
O=C1CC(c2ccccc2)=Nc2ccccc2N1 | 1.9% | -3.1% | 1.3% | 9.5 | -2.6% | 12.8
CC(C)(C)c1ccc(/C=N/NC(=O)c2ccccn2)cc1 | -22.1% | -14.8% | -20.4% | 38.3* | -8.1% | 42.3*
